Experimental data: paper PMC13494018
Values without a mark were called inactive. The rule behind the calls is not given here.

Legend:
[1] = target: control:Baker_PD-L1, Q9NZQ7
control:Baker_PD-L1, Q9NZQ7, sequence (Q9NZQ7 whole entry): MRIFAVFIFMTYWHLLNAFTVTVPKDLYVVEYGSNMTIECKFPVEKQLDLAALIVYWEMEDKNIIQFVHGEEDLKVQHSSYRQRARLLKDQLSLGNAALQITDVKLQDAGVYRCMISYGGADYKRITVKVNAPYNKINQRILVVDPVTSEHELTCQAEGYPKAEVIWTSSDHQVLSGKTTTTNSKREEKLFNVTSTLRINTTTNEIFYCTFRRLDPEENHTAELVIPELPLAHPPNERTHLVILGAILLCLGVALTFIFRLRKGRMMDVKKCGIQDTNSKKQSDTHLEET

VTCN1, Q7Z7D3, sequence (Q7Z7D3 whole entry): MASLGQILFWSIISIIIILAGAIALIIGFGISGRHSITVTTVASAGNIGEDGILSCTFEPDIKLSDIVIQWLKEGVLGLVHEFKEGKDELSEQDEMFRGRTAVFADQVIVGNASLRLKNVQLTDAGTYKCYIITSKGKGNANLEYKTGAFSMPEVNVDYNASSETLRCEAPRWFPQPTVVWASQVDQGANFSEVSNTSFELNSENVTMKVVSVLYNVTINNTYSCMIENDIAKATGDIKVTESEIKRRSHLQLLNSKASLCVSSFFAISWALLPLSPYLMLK

B1: d4r5_design_ppi_438_dldesign_0_cycle1_af2pred (protein)
chain: DLEELKRRAEQVELLVEMAEEEAKTGSKEEALALLNSAIRDAKEVAEEGAAYPEVSERAKAALERAEKIRKELLAS
binding in a display sort (VTCN1, Q7Z7D3): not found

B2: Pdl1_binder_AF2_33 (protein)
chain: MEEAKRVAEQMALMMRAAGEEASVEVEGDKITIYYKGDDESLWEVAESVAEKIEEKYGVEVEVVR
binding in a display sort [1]: not found

B3: Pdl1_binder_AF2_3 (protein)
chain: MEKAEERKKWLLEKLKELGVEVKEISLDGHVVITGAKSEEALKGAESLVKMFGLFLGVEAKVEVV
binding in a display sort [1]: not found

B4: d4r5_design_ppi_435_dldesign_0_cycle1_af2pred (protein)
chain: SKSKKEAEKMREATRAFKEAGKAAAAAIASGETGEEAIAAARAKAEEVIKEAKEVGEGAGEFAEMLKENLDKALAAAS
binding in a display sort (VTCN1, Q7Z7D3): not found

B5: Pdl1_binder_AF2_13 (protein)
chain: MYVLVAKADENEARFLKLMAEKLGVKAEVEGDIVTFVSDDKEAIEIIRRFLEKEGRVISFEE
binding in a display sort [1]: not found

B6: d4r5_design_ppi_448_dldesign_0_cycle0_af2pred (protein)
chain: MKEKLKKEAKEAEKKMEELIKKIEEANPEAGKVAREAREKGKASPKGREYTNKGISEAGKLAGPEVAPIAQEARQEAAAADAYKKII
binding in a display sort (VTCN1, Q7Z7D3): not found

B7: Pdl1_binder_AF2_12 (protein)
chain: MHRTVTVKNEAEAIAAVIEAYHSGEKLTIVTDSEEIAKKAERLNKQLGGNATFEV
binding in a display sort [1]: not found

B8: d4r5_design_ppi_384_dldesign_0_cycle1_af2pred (protein)
chain: GITWDELMDIQADAFYYLSEAKKITPEAEAKAKELYQKSLEYYKKAAEYLAKAEEVGPEAKEEAKEYADKAAEEVEKLKKLVEEAKN
binding in a display sort (VTCN1, Q7Z7D3): not found

B9: Pdl1_binder_AF2_43 (protein)
chain: SAIEKTKEKIRQLFESAGVEVEDIEVEGDTITVHVKEDTEAARQAALLANVYAEDKVGLKVVLEA
binding in a display sort [1]: not found

B10: Pdl1_binder_AF2_5 (protein)
chain: EEDLEKLVELARKALEHIKRAAEYSKEDESKMAEELAKAVALASEISKIDVEVAKLVLKAVNAVMKGDRLEEGVKLAEEALKRAEEKK
binding in a display sort [1]: binds (active)

B11: d4r5_design_ppi_343_dldesign_0_cycle1_af2pred (protein)
chain: GEEEEKKKKLNELQDEAAEAIGEVYLEAKKTGELELAKEVSKKVRKALKDPEEAKKAIEEAKKEAKKLKKKL
binding in a display sort (VTCN1, Q7Z7D3): not found

B12: d4r5_design_ppi_400_dldesign_0_cycle1_af2pred (protein)
chain: AAAEAAAKEAAKAKADELLKKAKESYEEAKKNKDNKELVFKYLADIEVKAAQADFLGAKDPYAKEKAKEIEKLAKEAEKILK
binding in a display sort (VTCN1, Q7Z7D3): not found

B13: d4r5_design_ppi_375_dldesign_0_cycle1_af2pred (protein)
chain: AAKEMANELQELIEKLREASSVKDQNEVSKVIKEARKKAKEAIKAYEKDPELGKKLFEEAKEILEKALKKAE
binding in a display sort (VTCN1, Q7Z7D3): not found

B14: d4r5_design_ppi_378_dldesign_0_cycle0_af2pred (protein)
chain: AAAAAAAARAAMAAQAAANAAKAKEVFDKLAETYPEAKDEAKAKAAEVAAAFAATAAAGGDQAQLTANNNAAQDARSEVIAIANKK
binding in a display sort (VTCN1, Q7Z7D3): not found

B15: d4r5_design_ppi_429_dldesign_0_cycle0_af2pred (protein)
chain: VEEAKKLGEEYIKKVKEAKDAKEALEIGEKAAKELVEKAKASEDGETAQAYLEAASEVKATALRQARKLEE
binding in a display sort (VTCN1, Q7Z7D3): not found

B16: Pdl1_binder_AF2_22 (protein)
chain: YRIAIFFPSREKAEEWAAEARAAGRLVRYLTNLMVVEVDSEEEARAVAAEAEALGAATVFLD
binding in a display sort [1]: not found

B17: Pdl1_binder_AF2_49 (protein)
chain: SKKVRFQAYQASAEVIAKEVGGYVVSTGPDKVVIAAPTEEAAEKARKALDELGKAFGFGYEVFVA
binding in a display sort [1]: not found

B18: d4r5_design_ppi_428_dldesign_0_cycle1_af2pred (protein)
chain: AAAAAETAAARERAARDLARAEAAAKAGKADPSKAPLAIAILEGVAERFEFYAKAAGPAAAAVAREAAERAKALAKEL
binding in a display sort (VTCN1, Q7Z7D3): not found

B19: d4r5_design_ppi_466_dldesign_0_cycle1_af2pred (protein)
chain: EEKKKILEEAAKEAAAAAKADNPELAPRVERLAKRAVEIGTKQKSVEAAAGVMENAADQAAAAAPAAAAVLKKGAEELEKLAK
binding in a display sort (VTCN1, Q7Z7D3): not found

B20: d4r5_design_ppi_459_dldesign_0_cycle1_af2pred (protein)
chain: DLEALKEKYLKETKAAAEKAAKIDKKVGDELKDLAELIKEGYGVKGNYNKAKALAAKAEADAKKEAALKA
binding in a display sort (VTCN1, Q7Z7D3): not found

B21: Pdl1_binder_AF2_2 (protein)
chain: SIEEMVEEMEKLLEEAAKIVPEIKELLEKAKEIAKKAIEIAKKKGNGEAVAKIFRDMAEMTLRAAKFDKKGAENAALLMIKRAEDIAE
binding in a display sort [1]: not found

B22: Pdl1_binder_AF2_30 (protein)
chain: MSKRDELLTKALEYLQKATKLVYEHDPETAREIAHHFSKAVADPEKAEEELEKALELAEKAAAEMERGEELRELMEKAKEYVLEYVKL
binding in a display sort [1]: not found

B23: Pdl1_binder_AF2_6 (protein)
chain: SDELRVEAVQVAQEASVAIARAERAVAEGDAEEIRRAAEELERAARRAEEQAERLEEAGDKGMAEFLRRVVERAREAAARARRAAEEL
binding in a display sort [1]: not found

B24: Pdl1_binder_AF2_18 (protein)
chain: DEETRREIAEHLLRVAKKDQGLVDAEIEGDKVRVKAKTEEQYEKGKIAAEAAAAIVGGEAEAEIV
binding in a display sort [1]: not found

B25: d4r5_design_ppi_400_dldesign_0_cycle0_af2pred (protein)
chain: AAAAAAAKAAAKAAAEKDLKRAEEAYKNAKKNKDNKEIVFKNYAEIETKAARADALAAADPYAAEAAKKIKELAEEAEKILK
binding in a display sort (VTCN1, Q7Z7D3): not found

B26: d4r5_design_ppi_497_dldesign_0_cycle0_af2pred (protein)
chain: KKEEVRKITEEAIEKMRTVEPEEAVNAVQDAQFEMQGLAPTAETRRKVARLASEAARLVATGEKVEEGIEKLREAGEYLIESL
binding in a display sort (VTCN1, Q7Z7D3): not found

B27: d4r5_design_ppi_490_dldesign_0_cycle0_af2pred (protein)
chain: SKEEEAKKTGKEQVKKVKETAETGTAAETAETAQEARAELNEKAAEAGTEEARKIAEEAKKEIREIVKKKKEEEA
binding in a display sort (VTCN1, Q7Z7D3): not found

B28: d4r5_design_ppi_347_dldesign_0_cycle1_af2pred (protein)
chain: GREEEAKRVAEVILERLKDPKAQEAAKKTGEAGKAFLEAYELYKKDREAGIEYLAKEILKNPSWAQDFRENYAEEEAK
binding in a display sort (VTCN1, Q7Z7D3): not found

B29: Pdl1_binder_AF2_8 (protein)
chain: YKLVVEAPNEKIAEQIKEIAESIGAKAEIEGMKVVIEADDKQTIEFIKLYAEEKGAKVLEIT
binding in a display sort [1]: binds (active)

B30: Pdl1_binder_AF2_37 (protein)
chain: SETTLKETAKLIEVMAKDRGEFVKIEAKGDKIVLYTKTEEGAKKINKEGSKLAKSVGVEFEAKVA
binding in a display sort [1]: not found

B31: d4r5_design_ppi_466_dldesign_0_cycle0_af2pred (protein)
chain: SEAEEILRETVERATAAAAAEDPALAPRVRAAAERAAEIAKSQKSIEAAAGVLEIFADRAAAASPAAAAVAREGARRLEELAK
binding in a display sort (VTCN1, Q7Z7D3): not found

B32: Pdl1_binder_AF2_51 (protein)
chain: MEVIYADTKEEATMKVMEALSRGVAREDILVYLKDAKDAEKLAKVWGVTAKLA
binding in a display sort [1]: not found

B33: d4r5_design_ppi_375_dldesign_0_cycle0_af2pred (protein)
chain: KEKEMANKLQEKIEELYSAATPEQQSKVSEKIKEARKAAKEAVKKYKEDEEKGKELFKKAEEILEEGLKEAK
binding in a display sort (VTCN1, Q7Z7D3): not found

B34: d4r5_design_ppi_384_dldesign_0_cycle0_af2pred (protein)
chain: AVTWDEILDIQARANYYLSEAKKLTEEAYKEAKKLYEEARKHYGEAAKYLADAPKVGEEAKKKAAEHAKEAEKLVKELEELVKKAKE
binding in a display sort (VTCN1, Q7Z7D3): not found

B35: Pdl1_binder_AF2_45 (protein)
chain: MIVHIETPTRDLQLFLKLYAEEKGFKVVEAGETSLVIESDLPREKVEKFIRIAEAMGAKVEVEE
binding in a display sort [1]: binds (active)

B36: Pdl1_binder_AF2_35 (protein)
chain: SLKEKAEKHIEEAEKLAKKVGELADKEKAEKAIELLKKGTPESIVEAIALLDQLAKEEKENKEEVRKLASEAIVAAMKAAALLDAAEE
binding in a display sort [1]: not found

B37: d4r5_design_ppi_438_dldesign_0_cycle0_af2pred (protein)
chain: SKEEMERRAEQVEKAVEGAEEEAKEGTPEEALALLRSVLRRAKEVAEESKKYPEVKKRAEKALERAEKIKKELLEK
binding in a display sort (VTCN1, Q7Z7D3): not found

B38: d4r5_design_ppi_473_dldesign_0_cycle1_af2pred (protein)
chain: GEAKRKKAEALLERYKARAEELIEKAKASDYVTAESYAISVETRFTDFAAAAEKDPATKEVAKRAKKVGKEYVEKLKKIAEEKKAAE
binding in a display sort (VTCN1, Q7Z7D3): not found

B39: Pdl1_binder_AF2_7 (protein)
chain: DKESAAKKAIQLLEIARERVVADPAAAKAFKEAAKLVEVMLKDAGADEEKAEKVEEKAEKAADAYAAGDKETADKYYEEAVELVKEAA
binding in a display sort [1]: not found
